Screening results (PubChem)
hcDAF12 agonist: activates DAF-12 receptor from parasite H. contortus; activation, % at 6.8 µM; HEK293 hcDAF-12 lit1-tk-luc reporter, luminescence; 0% DMSO, 100% Δ7-dafachronic acid; 1.4% of 370,000 active;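 active = activation above the mean of all tested compounds plus 3 SD, cut at about 5.5% in these data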;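 note: 100% = response to 3 µM Δ7-dafachronic acid high control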
hgDAF-12 ag: agonists of H. glycines DAF-12 nuclear receptor; activation, % at 6.8 µM; 1.8% of 370,000 active; HEK293 GAL4-hgDAF12 UAS-luciferase reporter, agonist luminescence; normalized to butyrate control; AID 687014;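 active = activation above a cutoff set at the mean of all screened compounds plus 3 SD, cut at about 10% in these data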;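 note: 0% = DMSO wells and 100% = sodium butyrate wells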
DAX1 inh-1: inhibits human nuclear receptor DAX1; HEK293 Gal4-DAX1 luciferase reporter, luminescence; inhibition, % at 6.75 µM; 0.99% of 340,000 active; P51843;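 active = inhibition above the mean over all tested compounds plus 3 SD, cut at about 4.2% in these data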;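 note: 0% = DAX1-transfected cells with DMSO and 100% = empty-vector control cells with DMSO; inhibition shows as a rise in luminescence from relieved DAX1 repression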
Target sequence (P51843 207-470 limits assumed): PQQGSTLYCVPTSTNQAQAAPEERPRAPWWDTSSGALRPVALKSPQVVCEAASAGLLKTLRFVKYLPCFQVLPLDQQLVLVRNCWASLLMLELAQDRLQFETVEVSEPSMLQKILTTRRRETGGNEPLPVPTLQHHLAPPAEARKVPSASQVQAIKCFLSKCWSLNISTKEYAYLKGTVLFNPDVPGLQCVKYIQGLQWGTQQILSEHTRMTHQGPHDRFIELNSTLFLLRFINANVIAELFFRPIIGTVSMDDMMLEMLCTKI
ssDAF-12 act: S. stercoralis DAF-12 activation, primary screen; HEK293 ssDAF-12/GRIP1 lit1-tk-luc reporter, luminescence; % of 3 µM dafachronic acid response; 1% of 370,000 active; activation, % at 6.8 µM;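 active = activation above the mean over all tested compounds plus 3 SD, cut at about 0.9% in these data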;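 note: 0% = DMSO-only wells and 100% = 3 µM delta7-dafachronic acid wells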
DAX1 inh-2: blocks DAX1 repression of SF-1 activated StAR promoter; HEK293T StAR-luciferase reporter, SF-1/DAX-1 repression relief; inhibition, % at 6.8 µM; 1.1% of 370,000 active; AID 652010;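 active = inhibition above the mean over all tested compounds plus 3 SD, cut at about 3.6% in these data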;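 note: 0% = DAX-1 cells with DMSO and 100% = cells lacking DAX-1 with DMSO; higher inhibition means more luminescence from relief of DAX-1 repression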
The depositor's hits bear a star; nt = not tested or not shown. This is a sample that favours compounds with a hit; in the whole collection about 4.1% have one here.

SMILES	hcDAF12 agonist	hgDAF-12 ag	DAX1 inh-1	ssDAF-12 act	DAX1 inh-2
CCOC(=O)c1cn2nc(Oc3ccc(C(=O)OC)cc3)ccc2n1	0.0	0.2	-1.4	-0.6	-0.2
CN(C(=O)c1cc(-n2cnnc2)ccc1Cl)c1ccccc1	2.9	3.1	0.4	-0.9	0.0
O=C(NCCN1CCOCC1)c1cc(Br)ccc1Cl	2.9	9.6	0.7	1.1*	-0.1
Nc1nc(CSc2nc3ccccc3[nH]2)cs1	4.2	4.2	4.6*	0.2	0.1
Cc1ccc(-c2cc(C(=O)NN=Cc3ccc(-c4ccccc4)cc3)[nH]n2)cc1C	0.3	2.9	nt	-0.8	0.6
Cc1cc(NC(=O)CSc2nnc(CNC(=O)c3ccccc3)o2)no1	0.6	0.3	-0.2	-0.8	2.4
O=c1[nH]c(=S)[nH]c2c1C(c1ccc(F)cc1)OC(C1CCCCC1)C2 (configuration not stated)	-1.1	-1.6	nt	-1.4	-0.5
COc1ccc(CNC(=O)CN(c2cccc([N+](=O)[O-])c2)S(C)(=O)=O)cc1	1.4	13.2*	0.3	-0.3	-0.5
O=C(NC1CC1)c1sc2cc(Cl)ccc2c1Cl	1.4	6.5	1.3	-0.1	4.3*
COc1ccc(-c2cccc3c4c([nH]c23)[C@@H]2C[C@H]3[C@@H](C(=O)N2CC4)[C@H](C)ON3C)cc1	-0.8	4.0	nt	-1.6	-0.1
CCC(C)NC(=O)C1CCN(c2nc(OC)nc(OC)n2)CC1 (configuration not stated)	-1.2	0.7	0.3	-1.2	-0.1
COC(=O)CCNC(=O)c1ccc2nc(Cc3ccc(OC)cc3)oc2c1	-0.1	0.1	-1.1	-0.9	-0.2
COc1cc(N)c(Cl)cc1C(=O)OCC(=O)N1c2ccccc2NC(=O)C1(C)C	0.1	-0.6	-1.1	-1.1	0.1
COC(=O)c1ccccc1NC(=O)CS(=O)(=O)Cc1nc(-c2ccc(C)cc2)oc1C	2.6	-1.9	-0.8	1.1*	0.8
NNc1nc(-c2ccccc2)cs1	6.0*	4.4	1.8	-0.2	1.4
Cc1cc(-n2c(C)cc(C(=O)CSc3nncn3C(C)C)c2C)no1	1.6	2.6	-1.2	-0.7	-0.2
C[C@H]1Cn2nnc(-c3ccccc3)c2Cn2c3ccccc3c(=O)n21	-0.7	1.0	nt	-0.7	-1.4
O=C(Nc1cccc([N+](=O)[O-])c1)C1COc2ccccc2O1 (configuration not stated)	0.7	0.6	1.7	-1.2	0.2
O=C(CCc1ccccc1)N[C@H]1[C@H](OCc2ccccc2)CCC[C@@]12C(=O)N(Cc1ccccc1)c1ccc(-c3cnccn3)cc12	-2.5	-1.6	nt	-1.0	-1.7
COc1ccc(Cn2c(=N)c(C(=O)NCC3CCCO3)cc3c(=O)n4ccccc4nc32)cc1 (configuration not stated)	5.7*	7.2	1.3	-0.9	-0.6
Cc1cccc(NC(=O)C2CCN(c3ncccn3)CC2)c1C	2.3	-0.2	nt	-1.1	-1.6
COC(=O)C[C@@H]1C[C@@H]2c3cc(NS(=O)(=O)c4ccccc4)ccc3O[C@@H]2[C@@H](CO)O1	0.3	12.8*	1.1	-1.5	0.8
Nc1c2c(=O)[nH]c(O)cc2nn1-c1ccccc1	4.5	-1.2	1.3	1.2*	-1.2
CN1C(=O)C(O)(CC(=O)/C=C/c2ccco2)c2cc(Br)ccc21 (configuration not stated)	2.9	3.7	-1.1	-0.5	0.6
COc1cc(CNCCc2ccc(F)cc2)ccc1OCc1ccc(Cl)nc1	1.0	1.5	-0.2	-1.1	0.2
SMILES	hcDAF12 agonist	hgDAF-12 ag	DAX1 inh-1	ssDAF-12 act	DAX1 inh-2
c1ccc(CSCc2nc3ccccc3[nH]2)cc1	6.4*	6.5	2.0	-0.7	1.0
CC(=O)Nc1cc2c3c(cccc3c1)-c1ccccc1-2	1.6	11.3*	0.6	0.1	0.9
Cc1cc(C)nc(SCc2cnc(C)nc2N)n1	-1.7	1.0	-0.7	-1.5	0.1
CC(C(=O)NC1CCCc2ccccc21)N1CCN(Cc2ccc3c(c2)OCO3)CC1 (configuration not stated)	2.1	0.4	-0.5	1.0*	-0.1
CCOC(=O)/C=C(\C)Sc1cc(O)c2ccccc2c1O	5.8*	-4.3	-2.7	0.8	-1.2
CC1CCN(C(=O)c2cc(-c3ccco3)on2)CC1	3.6	7.6	0.3	0.2	0.8
COc1cccc(-n2nnc3c(=O)n(CC(=O)N4CCC(Cc5ccccc5)CC4)cnc32)c1	5.1	6.0	-0.9	1.2*	-1.2
O=C(NCc1ccccc1)C1Cc2c(-c3ccc4c(c3)OCO4)ccnc2O1 (configuration not stated)	-0.2	-2.7	nt	-0.9	4.4*
CC(C)CN1CCCC(N2CCN(c3cccc(Cl)c3)CC2)C1 (configuration not stated)	6.3*	7.7	-0.4	-0.5	0.1
O=C1NC(=Nc2ccc3ccccc3c2)S/C1=C/c1ccco1	4.0	7.4	0.9	2.0*	0.4
O=C(/C=C(\Nc1cc(Cl)c(Cl)c(Cl)c1)c1ccccc1)c1ccccc1	5.4	6.5	nt	1.5*	1.0
Clc1ccc(/C=N/Nc2ccccn2)cc1	1.7	9.7	3.5	-0.4	1.5
CCOC(=O)N/N=C/c1c[nH]c2ccccc12	6.2*	6.0	4.0	0.2	-0.6
CN1CCN(C(=O)CSc2ccc(Cl)cc2)CC1	2.4	8.8	4.6*	-0.8	0.8
CC(c1nnc(SCC(=O)N(C)C2CCS(=O)(=O)C2)n1-c1ccccc1)N(C)C (configuration not stated)	-1.4	0.8	0.3	-1.2	3.7*
COCCNCC(=O)Nc1ccc(C)c(S(=O)(=O)N2CCCCC2)c1	-0.1	-1.8	4.3*	-1.2	0.6
O=C(OC(C(=O)NC1CCCC1)c1ccncc1)C1=Cc2ccccc2OC1 (configuration not stated)	-0.3	-0.5	-1.8	-0.8	1.0
CC(=O)Nc1cccc(Oc2cnc3ccccc3n2)c1	4.2	5.7	4.6*	-0.2	2.1
Cc1ccc(NC(=O)c2cc(N(C)C)ccc2[P+](=O)O)cc1	5.7*	11.0*	1.2	-0.5	3.7*
O=[N+]([O-])c1ncccc1OCc1ccccc1Br	-1.8	1.0	0.0	-0.7	-0.1
Cc1cc(Nc2ccc(F)cc2F)n2nc(C)nc2n1	4.0	1.6	4.9*	-0.5	1.3
O=C(Cc1ccccc1)N/N=C/c1ccc(OCC(=O)Nc2ccccc2)cc1	-0.6	-0.3	0.6	-0.9	-0.7
